# Test results from publication PMC7862700, “An all-to-all approach to the identification of sequence-specific readers for epigenetic DNA modifications on cytosine”.
# Key:
# Assay in all cases: DAPPL (digital affinity profiling via proximity ligation, sequencing); 10 mM Tris-HCl pH 7.5, 50 mM NaCl, 1 mM DTT, 4% glycerol, room temperature, 30 min; GST-TFs on glutathione beads, 16-mer random dsDNA library, 0.1% formaldehyde crosslink after washing; high values mean tight binding
# Details in all cases: protein: recombinant; tags: N-terminal GST; dsDNA, one strand shown
# ERF = biological target: T1, ERF (Homo sapiens, UniProt P50548 1-548)
# T1 sequence: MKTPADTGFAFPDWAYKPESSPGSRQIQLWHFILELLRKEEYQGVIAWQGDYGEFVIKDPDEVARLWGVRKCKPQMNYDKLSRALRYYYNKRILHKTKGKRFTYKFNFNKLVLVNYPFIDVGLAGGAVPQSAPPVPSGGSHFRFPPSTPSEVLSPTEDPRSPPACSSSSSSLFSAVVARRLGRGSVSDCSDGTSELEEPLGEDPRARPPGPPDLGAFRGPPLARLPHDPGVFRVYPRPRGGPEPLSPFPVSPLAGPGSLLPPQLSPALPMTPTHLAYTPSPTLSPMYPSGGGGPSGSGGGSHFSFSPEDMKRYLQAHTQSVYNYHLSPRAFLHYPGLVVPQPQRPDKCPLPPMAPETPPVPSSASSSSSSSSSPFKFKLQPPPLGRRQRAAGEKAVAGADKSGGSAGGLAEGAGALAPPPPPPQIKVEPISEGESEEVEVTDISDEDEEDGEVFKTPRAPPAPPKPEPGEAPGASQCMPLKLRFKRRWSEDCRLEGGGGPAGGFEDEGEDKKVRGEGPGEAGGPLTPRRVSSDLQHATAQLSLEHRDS
# Method in brief: (§1)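 Each value of binding signal is a hexamer's read frequency for a factor divided by the same hexamer's frequency in the tag-only sample. Barcoded, bead-captured GST fusions of human transcription factors made in yeast were pooled with that sample and incubated with 200 nmole of a random double-stranded 16-mer DNA library in Tris/NaCl/DTT/glycerol buffer at room temperature for 30 min. Washing, 0.1% formaldehyde crosslinking, proximity ligation, PCR and Illumina NextSeq500 sequencing followed.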
# ETV3L = biological target: T2, ETV3L (Homo sapiens, UniProt Q6ZN32 1-361)
# T2 sequence: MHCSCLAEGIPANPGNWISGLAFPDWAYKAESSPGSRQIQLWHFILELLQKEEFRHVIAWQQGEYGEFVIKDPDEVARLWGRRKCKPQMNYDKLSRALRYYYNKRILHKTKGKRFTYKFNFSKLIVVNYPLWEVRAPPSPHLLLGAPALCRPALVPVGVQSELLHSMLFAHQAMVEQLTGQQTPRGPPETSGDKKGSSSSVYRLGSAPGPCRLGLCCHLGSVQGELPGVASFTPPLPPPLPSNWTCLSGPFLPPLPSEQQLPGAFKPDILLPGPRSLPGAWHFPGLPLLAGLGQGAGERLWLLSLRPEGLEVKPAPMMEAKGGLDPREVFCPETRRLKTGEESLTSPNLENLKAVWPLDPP
# Method in brief: as §1
# ETS2 = biological target: T3, ETS2 (Homo sapiens, UniProt P15036 1-469)
# T3 sequence: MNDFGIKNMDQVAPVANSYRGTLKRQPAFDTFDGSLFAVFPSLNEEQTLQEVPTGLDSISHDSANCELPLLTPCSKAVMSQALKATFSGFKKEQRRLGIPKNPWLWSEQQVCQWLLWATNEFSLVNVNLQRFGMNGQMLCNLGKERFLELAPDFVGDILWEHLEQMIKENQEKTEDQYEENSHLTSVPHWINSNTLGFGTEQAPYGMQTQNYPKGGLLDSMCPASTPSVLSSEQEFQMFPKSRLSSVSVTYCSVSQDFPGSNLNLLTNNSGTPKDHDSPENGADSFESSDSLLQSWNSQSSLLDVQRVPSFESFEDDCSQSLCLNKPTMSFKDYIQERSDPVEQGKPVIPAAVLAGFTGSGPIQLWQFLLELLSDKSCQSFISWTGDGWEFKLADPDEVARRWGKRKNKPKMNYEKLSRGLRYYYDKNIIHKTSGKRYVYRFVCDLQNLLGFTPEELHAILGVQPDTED
# Method in brief: as §1
# SPDEF = biological target: T4, SPDEF (Homo sapiens, UniProt O95238 1-335)
# T4 sequence: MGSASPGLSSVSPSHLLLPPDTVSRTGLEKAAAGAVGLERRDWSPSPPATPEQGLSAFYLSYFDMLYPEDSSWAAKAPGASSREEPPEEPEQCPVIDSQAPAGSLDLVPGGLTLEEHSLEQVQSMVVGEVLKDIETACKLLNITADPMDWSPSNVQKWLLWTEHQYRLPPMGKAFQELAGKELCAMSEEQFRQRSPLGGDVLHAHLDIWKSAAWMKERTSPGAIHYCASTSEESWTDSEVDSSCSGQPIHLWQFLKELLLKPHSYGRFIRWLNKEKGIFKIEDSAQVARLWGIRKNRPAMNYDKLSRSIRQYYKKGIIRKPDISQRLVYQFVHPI
# Method in brief: as §1
# ETV7 = biological target: T5, ETV7 (Homo sapiens, UniProt Q9Y603 1-341)
# T5 sequence: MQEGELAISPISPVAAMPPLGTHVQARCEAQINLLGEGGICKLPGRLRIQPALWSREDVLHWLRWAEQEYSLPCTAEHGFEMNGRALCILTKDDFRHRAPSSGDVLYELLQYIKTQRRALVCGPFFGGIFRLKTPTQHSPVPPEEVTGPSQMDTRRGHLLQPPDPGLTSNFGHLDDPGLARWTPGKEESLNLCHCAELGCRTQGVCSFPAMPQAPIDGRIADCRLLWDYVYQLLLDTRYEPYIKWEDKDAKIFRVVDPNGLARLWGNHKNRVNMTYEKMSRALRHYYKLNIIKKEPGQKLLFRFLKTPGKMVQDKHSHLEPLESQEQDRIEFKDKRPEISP
# Method in brief: as §1
# ELF5 = biological target: T6, ELF5 (Homo sapiens, UniProt Q9UKW6-2 1-255)
# T6 sequence: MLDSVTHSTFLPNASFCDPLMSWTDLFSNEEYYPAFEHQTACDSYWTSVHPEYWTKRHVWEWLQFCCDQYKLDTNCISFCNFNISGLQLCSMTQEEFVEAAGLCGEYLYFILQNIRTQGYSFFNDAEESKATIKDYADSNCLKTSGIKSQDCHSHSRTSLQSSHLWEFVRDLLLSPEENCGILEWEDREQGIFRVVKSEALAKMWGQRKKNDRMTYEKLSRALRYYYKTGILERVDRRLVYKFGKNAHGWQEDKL
# Method in brief: as §1
# ETV3 = biological target: T7, ETV3 (Homo sapiens, UniProt P41162-2 1-143)
# T7 sequence: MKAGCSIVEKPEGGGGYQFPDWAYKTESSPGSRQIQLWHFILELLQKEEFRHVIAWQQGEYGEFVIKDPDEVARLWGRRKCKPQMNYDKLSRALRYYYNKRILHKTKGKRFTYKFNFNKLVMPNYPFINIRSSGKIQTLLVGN
# Method in brief: as §1
# ETV6 = ETV6 (Homo sapiens, UniProt P41212 1-452)
# Chain of ETV6 (P41212 whole entry): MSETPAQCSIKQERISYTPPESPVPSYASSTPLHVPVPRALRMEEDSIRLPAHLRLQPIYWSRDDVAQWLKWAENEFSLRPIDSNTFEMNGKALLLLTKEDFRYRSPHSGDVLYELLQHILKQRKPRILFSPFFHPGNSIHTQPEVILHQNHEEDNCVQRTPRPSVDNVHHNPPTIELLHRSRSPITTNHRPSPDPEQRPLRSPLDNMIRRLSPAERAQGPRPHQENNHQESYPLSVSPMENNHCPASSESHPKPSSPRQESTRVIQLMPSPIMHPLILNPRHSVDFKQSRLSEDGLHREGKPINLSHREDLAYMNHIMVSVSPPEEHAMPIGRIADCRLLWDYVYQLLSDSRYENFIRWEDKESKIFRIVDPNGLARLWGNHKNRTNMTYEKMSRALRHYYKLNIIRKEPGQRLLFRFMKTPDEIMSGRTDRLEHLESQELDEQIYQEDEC
# Method in brief: as §1
Sequence,binding signal (ERF),binding signal (ETV3L),binding signal (ETS2),binding signal (SPDEF),binding signal (ETV7),binding signal (ELF5),binding signal (ETV3),binding signal (ETV6)
ACGCCT,"1.15 fold enrichment (6-mer frequency, TF over GST control)","1.31 fold enrichment (6-mer frequency, TF over GST control)","1.17 fold enrichment (6-mer frequency, TF over GST control)","1.12 fold enrichment (6-mer frequency, TF over GST control)","1.01 fold enrichment (6-mer frequency, TF over GST control)","1.09 fold enrichment (6-mer frequency, TF over GST control)","1.19 fold enrichment (6-mer frequency, TF over GST control)","1.3 fold enrichment (6-mer frequency, TF over GST control)"
TTTTTG,"1.35 fold enrichment (6-mer frequency, TF over GST control)","1.38 fold enrichment (6-mer frequency, TF over GST control)","1.27 fold enrichment (6-mer frequency, TF over GST control)","1.28 fold enrichment (6-mer frequency, TF over GST control)","1.25 fold enrichment (6-mer frequency, TF over GST control)","1.27 fold enrichment (6-mer frequency, TF over GST control)","1.29 fold enrichment (6-mer frequency, TF over GST control)","1.23 fold enrichment (6-mer frequency, TF over GST control)"
TTGTGG,"1.33 fold enrichment (6-mer frequency, TF over GST control)","1.6 fold enrichment (6-mer frequency, TF over GST control)","1.36 fold enrichment (6-mer frequency, TF over GST control)","1.31 fold enrichment (6-mer frequency, TF over GST control)","1.34 fold enrichment (6-mer frequency, TF over GST control)","1.32 fold enrichment (6-mer frequency, TF over GST control)","1.37 fold enrichment (6-mer frequency, TF over GST control)","1.29 fold enrichment (6-mer frequency, TF over GST control)"
CAATTT,"1.36 fold enrichment (6-mer frequency, TF over GST control)","1.33 fold enrichment (6-mer frequency, TF over GST control)","1.28 fold enrichment (6-mer frequency, TF over GST control)","1.21 fold enrichment (6-mer frequency, TF over GST control)","1.31 fold enrichment (6-mer frequency, TF over GST control)","1.29 fold enrichment (6-mer frequency, TF over GST control)","1.43 fold enrichment (6-mer frequency, TF over GST control)","1.32 fold enrichment (6-mer frequency, TF over GST control)"
TTCCCG,"1.75 fold enrichment (6-mer frequency, TF over GST control)","1.9 fold enrichment (6-mer frequency, TF over GST control)","1.97 fold enrichment (6-mer frequency, TF over GST control)","2.05 fold enrichment (6-mer frequency, TF over GST control)","1.88 fold enrichment (6-mer frequency, TF over GST control)","2.91 fold enrichment (6-mer frequency, TF over GST control)","1.92 fold enrichment (6-mer frequency, TF over GST control)","2.15 fold enrichment (6-mer frequency, TF over GST control)"
AACTGC,"1.22 fold enrichment (6-mer frequency, TF over GST control)","1.37 fold enrichment (6-mer frequency, TF over GST control)","1.3 fold enrichment (6-mer frequency, TF over GST control)","1.28 fold enrichment (6-mer frequency, TF over GST control)","1.3 fold enrichment (6-mer frequency, TF over GST control)","1.36 fold enrichment (6-mer frequency, TF over GST control)","1.39 fold enrichment (6-mer frequency, TF over GST control)","1.3 fold enrichment (6-mer frequency, TF over GST control)"
ACTATT,"1.22 fold enrichment (6-mer frequency, TF over GST control)","1.27 fold enrichment (6-mer frequency, TF over GST control)","1.37 fold enrichment (6-mer frequency, TF over GST control)","1.13 fold enrichment (6-mer frequency, TF over GST control)","1.32 fold enrichment (6-mer frequency, TF over GST control)","1.29 fold enrichment (6-mer frequency, TF over GST control)","1.35 fold enrichment (6-mer frequency, TF over GST control)","1.43 fold enrichment (6-mer frequency, TF over GST control)"
GTCTCA,"1.37 fold enrichment (6-mer frequency, TF over GST control)","1.3 fold enrichment (6-mer frequency, TF over GST control)","1.34 fold enrichment (6-mer frequency, TF over GST control)","1.29 fold enrichment (6-mer frequency, TF over GST control)","1.13 fold enrichment (6-mer frequency, TF over GST control)","1.3 fold enrichment (6-mer frequency, TF over GST control)","1.32 fold enrichment (6-mer frequency, TF over GST control)","1.16 fold enrichment (6-mer frequency, TF over GST control)"
